High-throughput results: PubChem, National Center for Advancing Translational Sciences (NCATS)
Sampled rows, rich in hits. Any-hit rate of the full collection: about 12%.
PI5P4Ka inh: qHTS for Inhibitors of phosphatidylinositol 5-phosphate 4-kinase (PI5P4K); max response, %; Phosphatidylinositol 5-phosphate 4-kinase type-2 alpha (Homo sapiens), P48426; hit rate 1.2% among 330,000; AID 652105, 2013; PI5P4Kalpha enzyme, ADP-Glo luminescence, 60 min; hits give low values; active = max response of -50% or lower; inconclusive = between -30% and -50%; inactive = -30% or higher; note: value at the top dose of about 77 µM; % is set by controls: 0 for no effect and ±100 for the full control effect
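ADP-Glo luminescence end-point after a 60 min room-temperature kinase reaction. PI5P4Kalpha and substrate in HEPES pH 7.4 buffer with EGTA, 0.1% CHAPS and 5% DMSO; ATP at 5 microM final.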
HP1b binding inh: HTS for Inhibitors of HP1-beta Chromodomain Interactions with Methylated Histone Tails. Chromobox protein homolog 1 (Homo sapiens), P83916. AlphaScreen HP1-beta / biotin-H3K9me3 peptide binding. Potency, µM (highest dose often 114 µM), for the others: top-dose activity change, negative = inhibition, actives largely listed as inhibitors. hit rate 0.56% among 390,000; note: potency is the fitted concentration of half-maximal effect; nearly all actives have a fitted effect of over 70% in size
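AlphaScreen: HP1-beta (50 nM) preformed 30 min with biotin-H3(1-18)K9me3 peptide (50 nM) in PBS pH 7.4, 0.01% Tween-20. Compound added for 30 min at RT, then streptavidin donor/nickel chelate acceptor beads (10 ug/mL) for 30 min.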
JMJD2A Tudor: qHTS Assay for Inhibitors of JMJD2A-Tudor Domain. hit rate 4.4% among 390,000. Potency, µM (doses to about 114 µM), without a hit: top-dose activity change, negative = inhibition, most hits filed as inhibitors. AlphaScreen JMJD2A-Tudor / H3K4me3 peptide binding; note: potency is the fitted concentration of half-maximal effect; % is set by controls: 0 for no effect and ±100 for the full control effect; nearly all actives have a fitted effect of over 50% in size
G9a block: qHTS Assay for Inhibitors of Histone Lysine Methyltransferase G9a. Potency, µM (titrated, usually from 102 µM), inactives show top-dose activity, negative = inhibition, usual class: inhibitors. G9a H3K9 monomethylation, AlphaScreen, 2 h. Histone-lysine N-methyltransferase EHMT2 (Homo sapiens), Q96KQ7. hit rate 8.8% among 350,000; note: potency is the fitted concentration of half-maximal effect; % is set by controls: 0 for no effect and ±100 for the full control effect; nearly all actives have a fitted effect of over 75% in size
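Quantitative HTS format: methyltransferase activity on a biotin-tagged H3K9 peptide is measured by AlphaScreen, using a rabbit anti-monomethyl-H3K9 antibody with streptavidin donor and anti-IgG acceptor beads. Final levels are 20 nM enzyme, 500 nM peptide, 20 uM SAM; 2 h RT.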
PLK1 PBD inh: qHTS for Inhibitors of PLK1-PDB (polo-like kinase 1 - polo-box domain): Primary Screen | Serine/threonine-protein kinase PLK1 (Homo sapiens), P53350 | Plk1 PBD binding of FITC phosphopeptide, fluorescence polarization | Potency, µM, without a hit: max response, negative = inhibition, usual class: inhibitors | hit rate 2.8% among 360,000 | AID 720504, 2013; note: potency is the fitted concentration of half-maximal effect; series mostly up to about 57 µM; % is set by controls: 0 for no effect and ±100 for the full control effect; nearly all actives have a fitted effect of over 65% in size
BAZ2B inh: qHTS Assay for Inhibitors of BAZ2B | Bromodomain adjacent to zinc finger domain protein 2B (Homo sapiens), Q9UIF8 | AlphaScreen BAZ2B-H3K14Ac peptide displacement | Potency, µM (top dose mostly 114 µM), inactives show at the highest dose activity change, negative = inhibition, most hits filed as inhibitors | hit rate 4.4% among 360,000; note: potency is the fitted concentration of half-maximal effect; % is set by controls: 0 for no effect and ±100 for the full control effect; nearly all actives have a fitted effect of over 60% in size
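AlphaScreen displacement: compounds (up to 110uM) incubated 30 min at room temperature with a preformed 50 nM BAZ2B/50 nM biotinylated H3K14Ac peptide complex in PBS pH 7.4 with Tween-20. Donor and acceptor beads at 10 ug/mL final added, 20 min light-protected before reading.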
The depositor's hits bear a star; ? = inconclusive; · = no result given; [ ] = dose if it differs, or a comment. Unless noted, calls come from the whole dose curve; as a rule, active = well fitted curve in the direction sought with a large enough effect; inconclusive = small, poorly fitted or top-dose-only effect, or another doubt; inactive = no such curve, though single readings can be large; an effect the other way counts as inactive or inconclusive.

SMILES | PI5P4Ka inh | HP1b binding inh | JMJD2A Tudor | G9a block | PLK1 PBD inh | BAZ2B inh
Cc1ccc(-n2nc(CO)c(C(=O)NC(C)c3ccccc3)n2)cc1C (stereo not drawn) | · | 31% | -15% | 8%[59 µM] | · | 1%
Cc1ccc(C(=O)c2c3ccc([N+](=O)[O-])cc3[n+]([O-])n2CCC(N)=O)cc1 | ? | 12% | -31% | 50µM* | -9% | ?
CC(C)c1ncc([N+](=O)[O-])n1C | · | · | · | -7%[12.7 µM] | · | ·
O=C(OCC#CCSc1nnc(-c2cccc3ccccc23)o1)c1sc2ccccc2c1Cl | · | · | 3% | · | · | ·
Cc1ccccc1OC(=O)CSc1nnc(-c2ccc(F)cc2)o1 | · | 66% | 1% | -36%[59 µM] | · | -2%
CC(C)(C)OC(=O)Cc1nnc(-c2nc3ccccc3[nH]2)s1 | · | · | -32% | · | · | ·
Cc1ccc(S(=O)(=O)N2C[C@H]3C(=O)C[C@@H](c4cccc(Cl)c4)N(S(=O)(=O)c4ccc(C)cc4)[C@H]3C[C@H]2c2cccc(Cl)c2)cc1 | -6 | · | · | · | -19% | ·
Cc1c([N+](=O)[O-])c(C(=O)Sc2ccc(Br)cc2)nn1C | 9 | 23% | -6% | 25µM* | ? | 18%
Cc1nc2cnc(N3CCN(C)CC3)nc2n(Cc2ccc(F)cc2)c1=O | · | · | · | 1%[0.501 µM] | · | ·
Cc1cc(NC(=O)c2ccoc2C)no1 | -16 | 13% | -33% | 5µM* | ? | -1%
Cc1c(-c2ccc(Cl)cc2Cl)nc2ccccc2c1C(=O)NCCN1CCOCC1 | 5 | 16% | ? | -7% | -8% | -8%
O=C1CN(S(=O)(=O)c2cccc(Cl)c2Cl)c2ccccc2N1 | -13 | 14% | -10% | 50µM* | ? | 3%
COc1cc(OC)c(NC(=O)C(NS(=O)(=O)c2cccc3nsnc23)c2ccccc2)cc1Cl (stereo not drawn) | · | 10% | ? | ? | · | ·
CCc1cccc(OCCCCN(CC)CC)c1 | 8 | -38% | 3.5µM* | -9%[12.7 µM] | -1% | ?
CC1(C)CC(=O)c2sc(NC(=O)CCS(=O)(=O)c3ccccc3)nc2C1 | -3 | 27% | -12% | 12%[59 µM] | -5% | 10%
O=C(O)c1ccccc1-c1ccc(/C=c2\sc3nc4cc(Br)cnc4n3c2=O)o1 | · | 6.3µM* | 3.2µM* | ? | ? | 40µM*
Cc1cc(Br)ccc1NC(=O)CN1C(=O)C2CC=CCC2C1=O (stereo not drawn) | 4 | 7% | ? | 0.79µM* | -24% | -9%
COc1cccc(CC2(CO)CCCN(Cc3cn[nH]c3-c3cc(C)ccc3C)C2)c1 (stereo not drawn) | 0 | 30% | -25% | · | 6% | -11%
CCOC(=O)C(C)NC(=O)c1cc2c(=O)[nH]c3ccc(C)cc3c2s1 (stereo not drawn) | · | 34% | 1% | -3%[59 µM] | · | 6%
O=c1nc2onnc2c(C=NO)[nH]1 | ? | 43% | -7% | · | 1% | ·
CCNc1ncc2nc(-c3cccs3)c(=O)n(Cc3ccc(F)cc3)c2n1 | · | · | · | -3%[0.501 µM] | · | ·
Cn1c(N/N=C/c2cccs2)cc(=O)n(C)c1=O | -16 | 35% | 7% | 50µM* | -2% | -4%
O=C(Cn1c(=O)n(-c2ccc(F)c(Cl)c2)c(=O)c2sc3ccccc3c21)NC1CCCCC1 | · | 49% | -2% | 6%[59 µM] | · | 2%
Cc1ccc(Cc2c[nH]c(=S)s2)cc1 | -15 | -14% | ? | 7.1µM* | 6.7µM* | ?
COc1ccccc1-c1cn(-c2ccccc2)c(=S)[nH]1 | -7 | 30% | -34% | 12% | -27% | -28%
SMILES | PI5P4Ka inh | HP1b binding inh | JMJD2A Tudor | G9a block | PLK1 PBD inh | BAZ2B inh
COC(=O)c1ccc(NC(=S)Nc2ccccn2)cc1 | 0 | 12% | ? | ? | -5% | -5%
CCOc1ccc(-c2nc3c(c(SCC(=O)N4CCCCC4)n2)Cc2cccc(OC)c2O3)cc1 | · | 17% | -20% | -2%[59 µM] | · | -35%
NC(=O)COC(=O)c1ccc2c(c1)S(=O)(=O)c1ccccc1C2=O | -6 | 7% | -8% | -17% | -3% | 3%
CCOc1ccc(N(C(=O)CC(C)C)S(=O)(=O)c2ccc3c(c2)oc(=O)n3C)cc1 | · | 27% | -20% | -6%[59 µM] | · | 3%
Cc1ccc(OCC(=O)N/N=C/c2ccccc2)c([N+](=O)[O-])c1 | 7 | 1% | -19% | -6% | -12% | 1%
O=S(=O)(c1ccccc1)N1CCN(c2nc(-c3cccnc3)nc3ccccc23)CC1 | 3 | 24% | -22% | 3%[0.501 µM] | 0% | 50µM*
CNC(=O)[C@H]1O[C@@H](n2cnc3c(N)ncnc32)[C@H](O)[C@H]1O | · | · | · | 3.2µM* | · | ·
CCOc1ccccc1-n1c(N)c(C(=O)OC)c2nc3ccccc3nc21 | · | 22% | 0% | -55%[59 µM] | · | 3%
CCNc1nc(NCC)nc(C(=O)OCCO)n1 | 1 | 42% | 35µM* | 40µM* | -6% | 25µM*
CCN(CCCNC(=O)CN1N=C(c2ccccc2)CCC1=O)c1ccccc1 | · | 5% | ? | 11µM* | · | -39%
O=C(Nc1ccccc1)c1ccc(COc2ccccc2)cc1 | -21 | -10% | -25% | · | 30µM* | -5%
COc1ccc2nc(NC(=O)Cc3ccc(OC)c(S(=O)(=O)N4CCOCC4)c3)sc2c1 | -9 | -23% | -11%[11.4 µM] | 79µM* | ? | -8%
CCOc1cc(/C=N/NC(=O)C(N)=O)cc(Br)c1O | -26 | -5% | -11% | ? | -27% | -28%
CCN1CCN(c2nc3ccccc3nc2C(C#N)C(=O)OCc2ccccc2)CC1 (stereo not drawn) | · | -6% | ? | 40µM* | -3% | -35%
CC1(Cc2ccccc2Cl)C(=O)Nc2ccc(OC(F)(F)F)cc21 (stereo not drawn) | 0 | · | · | · | -10% | ·
COc1ncc2nc(-c3cc(F)cc(F)c3)c(=O)n(CCc3ccccc3)c2n1 | · | · | · | -5%[12.7 µM] | · | ·
O=C1NC(c2ccccc2)=N/C1=C/c1ccco1 | -5 | -9% | -24% | 22µM* | -6% | -4%
